The values that follow come from PubChem BioAssay (NCI).

This is part of a sample that, as a whole, favours compounds with a hit. Of some 83,000 tested, about 20% had one in any assay.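 Cell lines were cultured in 96-well plates, exposed to a single compound concentration, and assessed for percent growth 48 hours later.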 Unmarked numbers belong to inactive results. Activity calls are given as the source filed them. How the source made its calls: active means growth percent below 10; inactive means the rest.

Among the test systems are NCI-H23 lung; NCI-H226 lung; NCI-H322M lung; HOP-62 NSCLC; NCI-H460 lung; HOP-92 NSCLC; NCI-H522 lung; A549/ATCC NSCLC; 786-0 renal; COLO 205 colon; DU-145 prostate; K-562 leukemia; MALME-3M melanoma; MDA-MB-231 breast; RXF 393 renal; SF-268 CNS; SF-295 CNS; SF-539 CNS; UACC-257 melanoma; M14 melanoma.
Test in all cases: NCI-60 one-dose screen, 48 h (100 = growth as untreated, 0 = no growth, -100 = all killed)
Common to all, as to details: 10 µM unless noted

Regarding `C1=C2CCCC3=Cc4ccccc4OC23Oc2ccccc21`, the growth in the experiment on NCI-H23 lung is 42.3%; in the experiment on NCI-H226 lung, 56.4%; in the experiment on NCI-H322M lung, 50.8%; in the experiment on HOP-62 NSCLC, 41.6%; in the experiment with NCI-H460 lung, 13.5%; in the experiment on HOP-92 NSCLC it was 61.4%. Further, the growth is 3.9% (active) in the experiment with NCI-H522 lung; 32.7% with A549/ATCC NSCLC; 26.4% in the experiment with 786-0 renal; 25.4% in the experiment with COLO 205 colon; 28.1% with DU-145 prostate; 15.3% in the experiment on K-562 leukemia. Also, the growth in the experiment with MALME-3M melanoma is 56.8%; with MDA-MB-231 breast, 43.5%; in the experiment with RXF 393 renal it was 9.77% (active); in the experiment on SF-268 CNS it was 31.6%; with SF-295 CNS, 11.3%; in the experiment on SF-539 CNS it was 7.81% (active). Further, the growth in the experiment on UACC-257 melanoma is 40.1%; in the experiment with M14 melanoma it was 19.2%.
As to `C(CCCSC1=NCCN1)CCSC1=NCCN1`, the growth is 94.8% in the experiment on NCI-H23 lung; 107% in the experiment on NCI-H226 lung; 113% in the experiment with NCI-H322M lung; 93.1% in the experiment with HOP-62 NSCLC; 110% in the experiment on NCI-H460 lung; 41.4% in the experiment on HOP-92 NSCLC. The growth in the experiment on NCI-H522 lung is 103%; in the experiment with A549/ATCC NSCLC, 104%; in the experiment on 786-0 renal, 97%; in the experiment on COLO 205 colon, 121%; in the experiment on DU-145 prostate, 109%; in the experiment on K-562 leukemia, 116%. Further, the growth is 104% in the experiment with MALME-3M melanoma; 103% in the experiment on MDA-MB-231 breast; 104% in the experiment with RXF 393 renal; 106% in the experiment with SF-268 CNS; 108% in the experiment on SF-295 CNS; 101% in the experiment on SF-539 CNS. For the same molecule, the growth with UACC-257 melanoma was 98.5%; with M14 melanoma, 99.3%.
With `CCOC(=O)c1c(Nc2nc3ccccc3s2)sc2c1CCC(=O)C2`, the growth was 26.3% in the experiment on NCI-H23 lung; 91.9% in the experiment with NCI-H226 lung; 85% in the experiment on NCI-H322M lung; 66.4% in the experiment on HOP-62 NSCLC; 34% in the experiment with NCI-H460 lung; 85.4% in the experiment on HOP-92 NSCLC. The growth in the experiment on NCI-H522 lung is 8.13% (active); in the experiment on A549/ATCC NSCLC, 68.8%; with 786-0 renal, 66%; in the experiment with COLO 205 colon it was 65.9%; in the experiment with DU-145 prostate it was 84.8%; in the experiment on K-562 leukemia, 10.2%. Moreover, the growth in the experiment with MALME-3M melanoma was 93.9%; in the experiment on MDA-MB-231 breast, 79.4%; in the experiment on RXF 393 renal it was 83.6%; with SF-268 CNS it was 71%; with SF-295 CNS it was 86.3%; with SF-539 CNS, 46.8%. Besides, the growth with UACC-257 melanoma is 92.7%; in the experiment with M14 melanoma, 58.6%.
With `Cc1[nH]c(C(=O)Nc2ccccc2OC2CCNC2)c(Cl)c1Cl` (stereo not given), the growth in the experiment on NCI-H23 lung is 87.1%; in the experiment with NCI-H226 lung it was 80.6%; with NCI-H322M lung, 92.1%; in the experiment on HOP-62 NSCLC, 78.7%; in the experiment on NCI-H460 lung, 72.6%; in the experiment with HOP-92 NSCLC it was 72.6%. In addition, the growth in the experiment with NCI-H522 lung is 60.7%; in the experiment on A549/ATCC NSCLC, 101%; in the experiment with 786-0 renal, 68.9%; in the experiment with COLO 205 colon, 83.5%; in the experiment with DU-145 prostate, 93.5%; with K-562 leukemia it was 52.2%. Besides, the growth in the experiment on MALME-3M melanoma is 97.5%; with MDA-MB-231 breast it was 54.4%; with RXF 393 renal, 76.8%; with SF-268 CNS it was 75.7%; with SF-295 CNS, 95.5%; with SF-539 CNS, 85.6%. For the same molecule, the growth with UACC-257 melanoma is 107%; with M14 melanoma it was 98.5%.
On to `CC(C)(C#N)c1cc(C(=O)Nc2cc(Nc3ncccc3-c3ncnc4nc[nH]c34)ccc2F)cc(C(F)(F)F)c1`, for which the growth was 24.3% with NCI-H23 lung; 41.8% in the experiment with NCI-H226 lung; 67.2% in the experiment on NCI-H322M lung; 45.7% in the experiment with HOP-62 NSCLC; 35.9% in the experiment with NCI-H460 lung; -5.84% (active) in the experiment on HOP-92 NSCLC. Further, the growth in the experiment with NCI-H522 lung is 62%; in the experiment with A549/ATCC NSCLC, 49.7%; in the experiment with 786-0 renal it was 64%; in the experiment on COLO 205 colon, 11.9%; in the experiment on DU-145 prostate, 66%; with K-562 leukemia, 5.56% (active). In addition, the growth was 2.06% (active) in the experiment on MALME-3M melanoma; 18.3% in the experiment with MDA-MB-231 breast; 91.7% in the experiment on RXF 393 renal; 66.2% in the experiment on SF-268 CNS; 74.5% with SF-295 CNS; 32.1% in the experiment on SF-539 CNS. Besides, the growth with UACC-257 melanoma was 12%; with M14 melanoma, 6.18% (active).
For the molecule `COc1ccc(N/N=C/c2ccc3c(c2)Sc2ccccc2N3C)cc1`, the growth in the experiment on NCI-H23 lung was 76.8%; in the experiment with NCI-H226 lung it was -68.4% (active); in the experiment with NCI-H322M lung, 77.1%; with HOP-62 NSCLC, 66.9%; with NCI-H460 lung it was 28.9%; with HOP-92 NSCLC, 67.5%. The growth was 46.9% in the experiment on NCI-H522 lung; 57.2% in the experiment on A549/ATCC NSCLC; 88.4% with 786-0 renal; 102% in the experiment with COLO 205 colon; 58.7% in the experiment with DU-145 prostate; 4.21% (active) in the experiment with K-562 leukemia. In addition, the growth in the experiment with MALME-3M melanoma is 107%; in the experiment on MDA-MB-231 breast, 84.2%; in the experiment on RXF 393 renal, 105%; in the experiment with SF-268 CNS it was 53.7%; in the experiment on SF-295 CNS, 6.85% (active); in the experiment with SF-539 CNS, 57.1%. Also, the growth is 96.1% with UACC-257 melanoma and 40.9% with M14 melanoma.
Turning to `CCOC(=O)CSc1nc2sc3c(c2c(=O)n1-c1ccccc1)CCCCC3`, the growth was 96.2% in the experiment on NCI-H23 lung; 93% in the experiment on NCI-H226 lung; 108% in the experiment with NCI-H322M lung; 97.6% in the experiment with HOP-62 NSCLC; 110% with NCI-H460 lung; 104% with HOP-92 NSCLC. The growth in the experiment with NCI-H522 lung was 80.4%; in the experiment on A549/ATCC NSCLC, 104%; in the experiment with 786-0 renal, 109%; in the experiment with COLO 205 colon it was 119%; with DU-145 prostate, 108%; with K-562 leukemia, 98.4%. Moreover, the growth in the experiment on MALME-3M melanoma was 109%; in the experiment with MDA-MB-231 breast it was 105%; in the experiment with RXF 393 renal, 119%; in the experiment on SF-268 CNS it was 104%; in the experiment on SF-295 CNS it was 96.3%; in the experiment on SF-539 CNS, 101%. For the same molecule, the figures for the growth in the experiment with UACC-257 melanoma and in the experiment with M14 melanoma were 96.8% and 108%, respectively.
